# Measured values taken from publication PMC8384837, “Expanding the binding specificity for RNA recognition by a PUF domain”.
# How the values were obtained:
# Assay in all cases: yeast three-hybrid, YBZ-1, SC-Leu-His + 0.5 mM 3-AT, 4 days
# Conditions in all cases: tags: N-Gal4 AD-HA kept; label: inside an RPR1-promoter hybrid RNA with tandem MS2 sites; ssRNA
# PUM1 PUF domain R2-GWW = PUM1 PUF domain R2-GWW (Homo sapiens, UniProt Q14671 828-1176, N899G;Y900W;Q903W)
# How it was run: (§1)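 Sequencing with Illumina followed PCR amplification of the repeat regions from transformants grown four days on SC-Leu (input) or SC-Leu-His + 0.5 mM 3-AT (selection). The transformants were strain YBZ-1 with a LexA–MS2 coat fusion and a HIS3 reporter, carrying Pumilio-1 PUF domain libraries and matching RNA elements. The interaction score is the log change in variant frequency from input to selection, computed in log2 with a pseudocount of 1 for absent variants.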
# PUM1 PUF domain R2-PVM = PUM1 PUF domain R2-PVM (Homo sapiens, UniProt Q14671 828-1176, N899P;Y900V;Q903M)
# How it was run: as §1
# PUM1 PUF domain R1-GKR = PUM1 PUF domain R1-GKR (Homo sapiens, UniProt Q14671 828-1176, S863G;R864K;Q867R)
# How it was run: as §1
# PUM1 PUF domain R1-KDT = PUM1 PUF domain R1-KDT (Homo sapiens, UniProt Q14671 828-1176, S863K;R864D;Q867T)
# How it was run: as §1
# PUM1 PUF domain R1-MRR = PUM1 PUF domain R1-MRR (Homo sapiens, UniProt Q14671 828-1176, S863M;Q867R)
# How it was run: as §1
# PUM1 PUF domain R1-RIE = PUM1 PUF domain R1-RIE (Homo sapiens, UniProt Q14671 828-1176, S863R;R864I;Q867E)
# How it was run: as §1
# PUM1 PUF domain R6-VYN = target: T1, PUM1 PUF domain R6-VYN (Homo sapiens, UniProt Q14671 828-1176, N1043V;Q1047N)
# T1 sequence: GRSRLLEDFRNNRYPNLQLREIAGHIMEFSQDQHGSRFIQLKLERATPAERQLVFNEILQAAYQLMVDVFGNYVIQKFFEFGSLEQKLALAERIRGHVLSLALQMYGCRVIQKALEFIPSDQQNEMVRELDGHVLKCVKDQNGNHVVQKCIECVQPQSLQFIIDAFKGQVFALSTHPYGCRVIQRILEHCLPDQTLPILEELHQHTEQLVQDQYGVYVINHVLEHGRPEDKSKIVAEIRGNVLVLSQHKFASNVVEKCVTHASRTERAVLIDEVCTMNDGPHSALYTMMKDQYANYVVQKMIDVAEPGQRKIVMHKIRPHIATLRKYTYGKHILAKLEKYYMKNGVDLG
# How it was run: as §1
# PUM1 PUF domain R5-GRR = PUM1 PUF domain R5-GRR (Homo sapiens, UniProt Q14671 828-1176, C1007G;Q1011R)
# How it was run: as §1
# PUM1 PUF domain R5-TVD = PUM1 PUF domain R5-TVD (Homo sapiens, UniProt Q14671 828-1176, C1007T;R1008V;Q1011D)
# How it was run: as §1
# PUM1 PUF domain R2-VYE = PUM1 PUF domain R2-VYE (Homo sapiens, UniProt Q14671 828-1176, N899V;Q903E)
# How it was run: as §1
# PUM1 PUF domain R3-VRD = PUM1 PUF domain R3-VRD (Homo sapiens, UniProt Q14671 828-1176, C935V;Q939D)
# How it was run: as §1
# PUM1 PUF domain R8-KYW = PUM1 PUF domain R8-KYW (Homo sapiens, UniProt Q14671 828-1176, N1122K;Q1126W)
# How it was run: as §1
# PUM1 PUF domain R4-GRS = PUM1 PUF domain R4-GRS (Homo sapiens, UniProt Q14671 828-1176, N971G;H972R;Q975S)
# How it was run: as §1
# PUM1 PUF domain R5-WHS = PUM1 PUF domain R5-WHS (Homo sapiens, UniProt Q14671 828-1176, C1007W;R1008H;Q1011S)
# How it was run: as §1
# PUM1 PUF domain R4-QWP = PUM1 PUF domain R4-QWP (Homo sapiens, UniProt Q14671 828-1176, N971Q;H972W;Q975P)
# How it was run: as §1
# PUM1 PUF domain R5-SAC = PUM1 PUF domain R5-SAC (Homo sapiens, UniProt Q14671 828-1176, C1007S;R1008A;Q1011C)
# How it was run: as §1
# PUM1 PUF domain R5-PFL = PUM1 PUF domain R5-PFL (Homo sapiens, UniProt Q14671 828-1176, C1007P;R1008F;Q1011L)
# How it was run: as §1
# PUM1 PUF domain R3-FFV = PUM1 PUF domain R3-FFV (Homo sapiens, UniProt Q14671 828-1176, C935F;R936F;Q939V)
# How it was run: as §1
# PUM1 PUF domain R4-GRR = PUM1 PUF domain R4-GRR (Homo sapiens, UniProt Q14671 828-1176, N971G;H972R;Q975R)
# How it was run: as §1
# PUM1 PUF domain R4-SFR = PUM1 PUF domain R4-SFR (Homo sapiens, UniProt Q14671 828-1176, N971S;H972F;Q975R)
# How it was run: as §1
sequence,measurement,setting,value
GGCUAGAACUAGUGGAUCCCCCGGCGCCCGGCGGCUCGAGCCCGGGUAAGUGUAAAGAGUCUGCAUGCCGCCGGGCGCCAUGCCUGCAGGUCGACUCUAGAAAACAUG,binding signal,PUM1 PUF domain R2-GWW,0.92 log2 enrichment (interaction score)
same,binding signal,PUM1 PUF domain R2-PVM,2.58 log2 enrichment (interaction score)
GGCUAGAACUAGUGGAUCCCCCGGCGCCCGGCGGCUCGAGCCCGGGUAAGUGUAAAUUGUCUGCAUGCCGCCGGGCGCCAUGCCUGCAGGUCGACUCUAGAAAACAUG,binding signal,PUM1 PUF domain R1-GKR,3.4 log2 enrichment (interaction score)
same,binding signal,PUM1 PUF domain R1-KDT,5.43 log2 enrichment (interaction score)
same,binding signal,PUM1 PUF domain R1-MRR,5.53 log2 enrichment (interaction score)
same,binding signal,PUM1 PUF domain R1-RIE,2.99 log2 enrichment (interaction score)
GGCUAGAACUAGUGGAUCCCCCGGCGCCCGGCGGCUCGAGCCCGGGUAAGUGAAAAUAGUCUGCAUGCCGCCGGGCGCCAUGCCUGCAGGUCGACUCUAGAAAACAUG,binding signal,PUM1 PUF domain R6-VYN,6.4 log2 enrichment (interaction score)
GGCUAGAACUAGUGGAUCCCCCGGCGCCCGGCGGCUCGAGCCCGGGUAAGUGUCAAUAGUCUGCAUGCCGCCGGGCGCCAUGCCUGCAGGUCGACUCUAGAAAACAUG,binding signal,PUM1 PUF domain R5-GRR,5.4 log2 enrichment (interaction score)
same,binding signal,PUM1 PUF domain R5-TVD,3.26 log2 enrichment (interaction score)
GGCUAGAACUAGUGGAUCCCCCGGCGCCCGGCGGCUCGAGCCCGGGUAAGUGUAAAAAGUCUGCAUGCCGCCGGGCGCCAUGCCUGCAGGUCGACUCUAGAAAACAUG,binding signal,PUM1 PUF domain R2-GWW,4.69 log2 enrichment (interaction score)
same,binding signal,PUM1 PUF domain R2-VYE,2.23 log2 enrichment (interaction score)
GGCUAGAACUAGUGGAUCCCCCGGCGCCCGGCGGCUCGAGCCCGGGUAAGUGUAAAUAGUCUGCAUGCCGCCGGGCGCCAUGCCUGCAGGUCGACUCUAGAAAACAUG,binding signal,PUM1 PUF domain R5-GRR,0.47 log2 enrichment (interaction score)
same,binding signal,PUM1 PUF domain R3-VRD,4.68 log2 enrichment (interaction score)
same,binding signal,PUM1 PUF domain R8-KYW,5.55 log2 enrichment (interaction score)
same,binding signal,PUM1 PUF domain R4-GRS,4.09 log2 enrichment (interaction score)
same,binding signal,PUM1 PUF domain R5-WHS,1.16 log2 enrichment (interaction score)
same,binding signal,PUM1 PUF domain R5-TVD,0.28 log2 enrichment (interaction score)
GGCUAGAACUAGUGGAUCCCCCGGCGCCCGGCGGCUCGAGCCCGGGUAAGUGUAUAUAGUCUGCAUGCCGCCGGGCGCCAUGCCUGCAGGUCGACUCUAGAAAACAUG,binding signal,PUM1 PUF domain R4-QWP,5.65 log2 enrichment (interaction score)
same,binding signal,PUM1 PUF domain R4-GRS,2.08 log2 enrichment (interaction score)
GGCUAGAACUAGUGGAUCCCCCGGCGCCCGGCGGCUCGAGCCCGGGUAAGUGUGAAUAGUCUGCAUGCCGCCGGGCGCCAUGCCUGCAGGUCGACUCUAGAAAACAUG,binding signal,PUM1 PUF domain R5-SAC,3.04 log2 enrichment (interaction score)
GGCUAGAACUAGUGGAUCCCCCGGCGCCCGGCGGCUCGAGCCCGGGUAAGUGUUAAUAGUCUGCAUGCCGCCGGGCGCCAUGCCUGCAGGUCGACUCUAGAAAACAUG,binding signal,PUM1 PUF domain R5-GRR,0.43 log2 enrichment (interaction score)
same,binding signal,PUM1 PUF domain R5-PFL,4.31 log2 enrichment (interaction score)
same,binding signal,PUM1 PUF domain R5-WHS,4.68 log2 enrichment (interaction score)
GGCUAGAACUAGUGGAUCCCCCGGCGCCCGGCGGCUCGAGCCCGGGUAAGUGUAAUUAGUCUGCAUGCCGCCGGGCGCCAUGCCUGCAGGUCGACUCUAGAAAACAUG,binding signal,PUM1 PUF domain R3-FFV,1.62 log2 enrichment (interaction score)
GGCUAGAACUAGUGGAUCCCCCGGCGCCCGGCGGCUCGAGCCCGGGUAAGUGUAAAUCGUCUGCAUGCCGCCGGGCGCCAUGCCUGCAGGUCGACUCUAGAAAACAUG,binding signal,PUM1 PUF domain R1-GKR,3.4 log2 enrichment (interaction score)
same,binding signal,PUM1 PUF domain R1-KDT,0.73 log2 enrichment (interaction score)
same,binding signal,PUM1 PUF domain R1-MRR,2.6 log2 enrichment (interaction score)
GGCUAGAACUAGUGGAUCCCCCGGCGCCCGGCGGCUCGAGCCCGGGUAAGUGUACAUAGUCUGCAUGCCGCCGGGCGCCAUGCCUGCAGGUCGACUCUAGAAAACAUG,binding signal,PUM1 PUF domain R4-GRR,2.98 log2 enrichment (interaction score)
same,binding signal,PUM1 PUF domain R4-SFR,4.24 log2 enrichment (interaction score)
GGCUAGAACUAGUGGAUCCCCCGGCGCCCGGCGGCUCGAGCCCGGGUAAGUGUAAGUAGUCUGCAUGCCGCCGGGCGCCAUGCCUGCAGGUCGACUCUAGAAAACAUG,binding signal,PUM1 PUF domain R3-FFV,6.72 log2 enrichment (interaction score)
